The text below walks through data of ChEMBL document CHEMBL3988442, “University of Dundee, Small-Polar-MMV Screening Library” (2021).

SMILES strings stand for the structures. Hit rate of the full screen: of about 48,000 compounds, about 13,000 (27%) showed an effect of 50% or more. The list shows a part of the results.

The experiment concerns Wolbachia pipientis. As to the kind of experiment: Anti-Wolbachia Cell-Based Screen. It is filed as functional. Set-up: scale not given: in the data most compounds retested in dose-response had high values. To be noted: 5 µM.
Turning to `Cc1ccc(CN2CCC3(CC2)OC(C(=O)N(C)C)c2ccccc23)o1.O=C(O)C(F)(F)F` (configuration not stated), the “Percent Effect” value was 8.053%.

As to `CC(c1nccs1)N(C)Cc1ccc(CCC(C)(C)O)cc1` (configuration not stated), the “Percent Effect” value is -1.522%.

`CCc1nc(C)cn1C(=O)Nc1ccccc1`: the “Percent Effect” value is recorded as 107.6%. Under `COCCN(Cc1ccccc1)Cc1nc(-c2ccsc2)no1` stands 2.788%. The same measure for `Cc1cc(-c2ccnn2C)nc(C2CCCN(S(C)(=O)=O)C2)n1` (configuration not stated): 122.2%; for `Cc1cc(C)nc(N2CC=C[C@H]2C(=O)NCc2ccc3c(c2)OCO3)n1`: 114.7%. For `Cc1cccc(C(C)(C)CNC(=O)CN(C)c2cnccn2)c1`, the “Percent Effect” value is reported as 2.301%. The same measure for `CN(CCn1ccc2ccccc21)C(=O)Cc1n[nH]c(=O)[nH]1`: 0.08952%; for `Cn1nc(C2CN(C(=O)c3cscn3)C2)c2nccnc21`: -8.374%. Take `Cc1ccc(NC2CCN(C(=O)c3ccncc3)CC2)nn1`: the “Percent Effect” value turned out to be 119.5%.

On to `Cc1cnc(NCCCN2CCCCC2CO)nc1` (configuration not stated), for which the “Percent Effect” value came out at 67.94%. Turning to `Cc1cc(C)n(C2CN(CC(=O)NC3CCOCC3)C2)n1`, the “Percent Effect” value is listed as -6.139%. The same measure for `Cc1nc2[nH]cnc(NCCN3CCCC3)c-2n1`: 101.2%; for `COc1c(C2CCCN2Cc2c(C)noc2C)c(C)nn1C` (configuration not stated): -0.2322%. The same measure for `Cc1ccc(-n2nnc(C(=O)NS(C)(=O)=O)c2C2CC2)cc1`: -4.729%. The same measure for `Cc1ccc(NC2CCN(C(=O)c3ccco3)CC2)nn1`: 66.81%; for `COc1ccc(CC(=O)NCCNS(=O)(=O)c2ccc(C)cc2)cc1`: 90.25%.

As for `CC(C(=O)NC(C)(C)C)N1CCC(C(=O)Nc2cnccn2)CC1` (configuration not stated), the “Percent Effect” value is -9.659%.

Take `CC(c1ccccc1F)N(C(=O)CSCC(N)=O)C1CC1` (configuration not stated): the “Percent Effect” value was -1.119%.

For `CC1(c2ccccc2)CCC(=O)N(CC2(N3CCOCC3)CCCC2)C1` (configuration not stated), the “Percent Effect” value was -0.1352%.

`O=C(O)c1cccc(CN2CCCC(c3ccn[nH]3)C2)c1` (configuration not stated): the “Percent Effect” value is 109.3%.

Turning to `Cc1nn(CC(=O)N2CCN(Cc3cccnc3)CC2)c(C)c1Cl`, the “Percent Effect” value is listed as 2.693%.

As for `Cc1nccn1C1CCCN(C(=O)c2cc3ccccc3[nH]2)C1` (configuration not stated), the “Percent Effect” value is -11.12%. For `CN(C)c1ccc(C(=O)N2Cc3cnc(C(C)(C)C)nc3C2)cc1`, the “Percent Effect” value was 19.06%.

With `CN(Cc1cn2c(n1)CN(C(=O)C1CCCO1)CC2)Cc1ccco1` (configuration not stated), the “Percent Effect” value was 5.5%.

Regarding `CSCCC(=O)N1CC[C@@H](N2CCN(c3ccccc3F)CC2)[C@H](O)C1`, the “Percent Effect” value is -0.8189%. As to `O=C(NCCn1cc(Cl)cn1)C1CCN(C(=O)C2CC2)CC1`, the “Percent Effect” value is 13.04%. Take `COCc1nc(C(=O)N2CCCC(n3ccnc3)C2)cs1` (configuration not stated): the “Percent Effect” value was 102.7%.

Regarding `CN(c1ncccc1CNC(=O)c1csnn1)C1CCCCC1`, the “Percent Effect” value amounted to 20.86%. The same measure for `Cc1nc(CN2CCN(C(C)c3nc(C4CC4)no3)CC2)no1` (configuration not stated): 103.1%; for `CCOCCNC(=O)c1cnc(Sc2nccn2C)c(Cl)c1`: 13.89%.

On to `CC1COc2ccccc2N1C(=O)c1ccnc(-n2cncn2)c1` (configuration not stated), for which the “Percent Effect” value is -16.23%.
